# Only some compounds are listed: those with a hit (about 12% of all), similar ones and a draw of the others.
# G9a block: G9a (human) methyltransferase inhibition. Potency, µM (doses to about 102 µM), without a hit: at the highest dose activity, negative = inhibition, hits mostly inhibitors. Q96KQ7. G9a H3K9 monomethylation, AlphaScreen, 2 h. AID 504332. actives 8.8% (n = 350,000); also: % is scaled to controls: 0 for no effect and ±100 for the full control effect; nearly all actives have a fitted effect of over 75% in size
# Target sequence (Q96KQ7 913-1193 limits assumed): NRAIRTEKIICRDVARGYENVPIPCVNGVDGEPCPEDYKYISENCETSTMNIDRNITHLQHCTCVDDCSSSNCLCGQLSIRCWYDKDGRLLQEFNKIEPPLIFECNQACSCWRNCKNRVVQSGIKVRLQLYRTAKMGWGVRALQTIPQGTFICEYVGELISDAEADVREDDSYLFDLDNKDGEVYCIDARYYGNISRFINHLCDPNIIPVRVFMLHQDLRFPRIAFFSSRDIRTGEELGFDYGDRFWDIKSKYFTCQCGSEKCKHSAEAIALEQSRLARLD
#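 G9a (20 nM) was preincubated 15 min with compound, then reacted 2 h at room temperature with 500 nM biotin-H3K9 peptide and 20 µM SAM. Monomethyl-H3K9 detected by AlphaScreen using anti-H3K9me1 antibody.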
# L3MBTL1 block: blocks human L3MBTL1; AlphaScreen L3MBTL1–H3K9me1 peptide binding; Potency, µM (highest dose often 57.1 µM), without a hit: at the top dose activity, negative = inhibition, most hits filed as inhibitors; actives 0.66% (n = 230,000); AID 485360; also: % is scaled to controls: 0 for no effect and ±100 for the full control effect; nearly all actives have a fitted effect of over 60% in size
#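 AlphaScreen proximity signal between nickel-chelate acceptor and streptavidin donor beads (final 10 ug/mL) reports binding of 50 nM L3MBTL1 to 75 nM biotin-H3 K9me1 peptide; complex incubated with compounds 30 min at room temperature; cefsulodin titration as control.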
# JMJD2A Tudor inh: blocks the human JMJD2A Tudor domain; O75164; AlphaScreen JMJD2A-Tudor / H3K4me3 peptide binding; Potency, µM (doses to about 114 µM), for inactives: top-dose activity change, negative = inhibition, hits mostly inhibitors; actives 4.4% (n = 390,000); AID 504339; also: % is scaled to controls: 0 for no effect and ±100 for the full control effect; nearly all actives have a fitted effect of over 50% in size
# HP1b chromo inh: HP1-beta chromodomain-methylated histone interaction inhibition; P83916; AlphaScreen HP1-beta / biotin-H3K9me3 peptide binding; Potency, µM (series often up to 114 µM), without a hit: at the highest dose activity change, negative = inhibition, most hits filed as inhibitors; actives 0.56% (n = 390,000); also: nearly all actives have a fitted effect of over 70% in size
# Target sequence (P83916 whole entry, looked up): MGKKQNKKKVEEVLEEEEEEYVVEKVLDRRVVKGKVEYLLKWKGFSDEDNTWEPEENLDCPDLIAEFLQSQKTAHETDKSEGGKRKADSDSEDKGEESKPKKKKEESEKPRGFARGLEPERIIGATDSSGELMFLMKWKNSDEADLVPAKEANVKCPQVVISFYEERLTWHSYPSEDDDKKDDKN
#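 HP1-beta protein (50 nM final) preincubated 30 min at room temperature with biotinylated H3(1-18)K9me3 peptide (50 nM) in PBS pH 7.4, 0.01% Tween-20, then compound added for 30 min. AlphaScreen streptavidin donor/nickel chelate acceptor beads (10 ug/mL final), 30 min dark, luminescence read.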
# Sfp PPTase inh: blocks B. subtilis Sfp PPTase activity; Q9F4F7; Biochemical Sfp PPTase activity, qHTS; Potency, µM, for inactives: largest response in the series, negative = inhibition, actives largely listed as inhibitors; actives 3.5% (n = 310,000); AID 1490;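 also: the enzyme is Sfp with the accession as filed and its product quenches rhodamine fluorescence; 0% = enzyme reaction without inhibitor and -100% = no enzyme wells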
#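 Fluorescence-quenching assay: 15 nM Sfp-PPTase preincubated 15 min at room temperature with compound, then 5 uM rhodamine-CoA and 12.5 uM BHQ-2-labelled YbbR peptide added. Fluorescence (ex 525/em 598 nm) read at start and after 30 min; difference gives rate.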
# BAZ2B block: inhibitors of human BAZ2B bromodomain | Q9UIF8 | AlphaScreen BAZ2B-H3K14Ac peptide displacement | Potency, µM (top dose mostly 114 µM), for inactives: at the top dose activity change, negative = inhibition, usual class: inhibitors | actives 4.4% (n = 360,000) | AID 504333; also: % is scaled to controls: 0 for no effect and ±100 for the full control effect; nearly all actives have a fitted effect of over 60% in size
#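 Compounds, titrated to a top concentration of 110 uM, were incubated 30 min at room temperature with preformed BAZ2B/acetyl-K14 H3 peptide complex (50 nM each). Proximity signal was measured by AlphaScreen after 20 min with beads.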
# Active calls of the source: *; ? = inconclusive; . = no result shown; [ ] = remark or other dose. Calls follow the shape of the dose curve; as a rule, active = well fitted curve in the direction sought with a large enough effect; inconclusive = small, poorly fitted or top-dose-only effect, or another doubt; inactive = no such curve, though single readings can be large; an effect the other way counts as inactive or inconclusive. Potency is read from the fitted curve at half-maximal effect.
SMILES,G9a block,L3MBTL1 block,JMJD2A Tudor inh,HP1b chromo inh,Sfp PPTase inh,BAZ2B block
CC1N(P(=O)(c2ccccc2)c2ccccc2)CC(O)(c2ccccc2)CC12CC2 (stereo not drawn),.,.,.,.,-3.6%,.
CCN1C[C@]2(COC(=O)c3ccccc3N3C(=O)CC(C)C3=O)CC[C@H](OC)[C@@]34C5C[C@@H]6[C@@H](OC)C[C@@](O)(C5[C@H]6OC)[C@](O)([C@@H](OC)C23)[C@@H]14 (stereo partly drawn),28.2%[59 µM],.,.,.,7.6%,.
CCOC(=O)c1ccc(NC(=O)c2c(O)[nH]c(=O)[nH]c2=O)cc1,?,7.08µM*,-11.0%,20.1%,?,?
O=C(O)C(O)(c1ccccc1)C1CCCCC1 (stereo not drawn),4.5%,-5.7%,-11.6%,25.8%,16.3%,-27.1%
Cc1ccc(C(=O)N[C@@H](C)CN2C3=NC[C@H](Cc4ccccc4)N3C[C@H]2Cc2ccc(O)cc2)cc1Br,.,.,?,-20.4%,56.2µM*,?
O=C(O)c1[nH]c(=O)[nH]c(=O)c1F,28.2µM*,17.0%,7.08µM*,-1.2%,?,50.1µM*
COCCn1c(O)c(/C=N/NC(=O)CSC(=S)N2CCCC2)c(=O)[nH]c1=S,-23.3%[59 µM],1.7%,89.1µM*,37.2%,.,-0.8%
CCOCCCNC(=O)c1c[nH]c2ccc(S(=O)(=O)N(C)c3ccc(Cl)cc3F)cc2c1=O,2.0%[59 µM],.,-23.2%,49.5%,.,0.3%
CN(C)C(=O)Oc1ccc[n+](C)c1,4.3%[59 µM],-2.1%,-5.0%,32.1%,-5.3%,4.8%
CC(C)Cn1c(-c2cccc(S(=O)(=O)N3CCOCC3)c2)n[nH]c1=S,.,1.8%,7.08µM*,11.6%,.,.
CC(Cc1ccccc1)NCC(=O)Nc1cc(N(C)C)nc2ccccc12 (stereo not drawn),?,.,1.12µM*,?,?,35.5µM*
COc1ccc(N2C(=O)CC(=O)NC2=O)cc1,-42.1%[59 µM],-9.6%,-5.2%,29.7%,?,-26.6%
CC(C)NC(=O)C(C)N1CCN(S(=O)(=O)c2ccc3ccccc3c2)CC1 (stereo not drawn),25.1µM*,.,3.16µM*,39.8µM*,-28.6%,56.2µM*
Cc1ccc(/C=C2\C(=O)NC(=S)N(c3cccc(F)c3)C2=O)o1,1.78µM*,?,44.7µM*,?,17.8µM*,50.1µM*
COc1ccc(N2C(=O)/C(=C/c3ccc(C)o3)C(=O)NC2=S)cc1,10µM*,.,31.6µM*,-14.7%,22.4µM*,44.7µM*
O=C(CSC(=S)N1CCCC1)N/N=C/c1c(O)[nH]c(=S)[nH]c1=O,.,-25.8%,56.2µM*,33.1%,.,.
O=C(Nc1ccccc1F)Oc1cccc(OC(=O)Nc2ccccc2F)c1,1.1%,0.0%,-0.7%,43.0%,11.8%,-9.8%
O=C(Cc1ccccc1)N1CCN(CC2CC3C=CC2C3)CC1 (stereo not drawn),?,3.8%,4.47µM*,50.1µM*,-16.8%,31.6µM*
CCN(CC)CCO[C@H]1CC[C@@]2(C)C(=CC[C@@H]3[C@H]2CC[C@]2(C)C(=O)CC[C@H]32)C1,-1.5%[12.7 µM],.,.,.,10.5%,.
COc1ccc(-c2n(-c3ccccn3)c3ccccc3[n+]2-c2ccccn2)cc1,3.16µM*,.,2.7%,30.3%,13.6%,3.6%
CCOc1ccc(NC(=O)c2c(O)[nH]c(=O)[nH]c2=O)cc1,.,.,?,21.1%,.,.
O=C(NC1CCCCC1)c1cn(CCN2CCOCC2)c2cc(Cl)ccc2c1=O,.,.,.,.,3.3%,.
CC(C)N(CC[C@@](C(N)=O)(c1ccccc1)c1ccccn1)C(C)C,-2.0%[12.7 µM],.,.,.,11.3%,.
C=C(C)c1cc2cc(C(C)=O)c(O)cc2o1,.,.,.,.,-18.5%,.
C=CCN1C(=O)NC(=O)/C(=C/c2ccc(OC)c(CSc3ccccn3)c2)C1=O,11.2µM*,-8.8%,79.4µM*,55.4%,56.2µM*,14.1%[57.1 µM]
SMILES,G9a block,L3MBTL1 block,JMJD2A Tudor inh,HP1b chromo inh,Sfp PPTase inh,BAZ2B block
O=C(Cc1ccc(Cl)c(Cl)c1)N1CCCCC1CN1CCCC1 (stereo not drawn),26.7µM*,.,.,.,-26.7%,.
CCCC/C(C)=C/[C@@H](NP(=O)(c1ccccc1)c1ccccc1)c1ccccc1,31.6µM*,-13.9%,-18.9%,21.7%,-12.6%,-37.3%
O=C(Nc1ccc(Br)cc1C(=O)O)c1ccc2c(c1)C(=O)N(Cc1ccccc1)C2=O,7.0%,.,50.1µM*,-25.6%,-10.8%,?
O=C1C(c2ccccc2)=C(N2CC2)c2ccccc21,39.8µM*,-27.5%,44.7µM*,20µM*,8.2%,35.5µM*
CN(c1ccccc1)S(=O)(=O)c1ccc2ccccc2c1,27.6%,12.3%,57.5%,102.1%,-4.4%,45.7%
CSc1cccc(NC(=O)C2CCN(C(=O)c3cnn(-c4ccccc4)c3-n3cccc3)CC2)c1,?,.,-34.2%,1.6%,.,?
COCOC1CCC2C3CCC4=CC(=O)CCC4=C3C=CC12C (stereo not drawn),.,.,79.4µM*,?,.,.
CC/C=C\C/C=C\C/C=C\C/C=C\C/C=C\CCCC(=O)NCCCC(=O)O,.,.,.,.,17.7%,.
OCCN(CC#CC(O)(c1ccccc1)C1CCCC1)CCO (stereo not drawn),50.1µM*,3.7%,?,23.1%,11.2%,-32.6%
C=CCN1C(=O)NC(=O)/C(=C/c2ccc(OC)c(COc3ccc(NC(C)=O)cc3)c2)C1=O,.,2.3%,-23.1%,29.7%,44.7µM*,-8.9%
O=C(CN1CCOCC1)Nc1ccc(Br)cc1C(=O)c1ccccc1,-7.2%[59 µM],6.9%,-10.5%,7.8%,7.4%,0.8%
O=C1NC(=O)C(Nc2ccc(Cl)c(Cl)c2)C(=O)N1,.,.,31.6µM*,12.9%,.,.
NC1=C(Br)C(=O)c2ccccc2C1=O,50.1µM*,-24.0%,-35.5%,-9.9%,-5.2%,?
CCCN1CCCC2Cc3[nH]ncc3CC21 (stereo not drawn),50.1µM*,.,.,.,2.0%,.
Cc1ccc(-c2nc3ccccc3c(=O)n2-c2ccccn2)cc1,21.0%[59 µM],10.3%,6.3%,25.3%,3.6%,-3.2%
O=C(Cc1ccc(Cl)c(Cl)c1)NCC1(N2CCOCC2)CCCCC1,-9.0%,-5.5%,-5.8%,25.3%,3.1%,-15.0%
O=C(Nc1ccc(Cl)c(Cl)c1)c1ccco1,.,11.9%,6.8%,35.5%,6.7%,?
C=C1C(=O)O[C@@H]2C[C@@H](C)[C@@H]3C=CC(=O)[C@@]3(C)[C@@H](OC(=O)CC(=O)O[C@H]3[C@@H]4C(=C)C(=O)O[C@@H]4C[C@@H](C)[C@@H]4C=CC(=O)[C@]43C)[C@H]12,?,.,-33.3%,27.0%,22.4µM*,-13.3%
CC(Cc1ccccc1)NCc1ccccc1O (stereo not drawn),-3.4%,10.4%,-17.5%,0.6%,23.9%,-4.9%
Cc1ccc(-c2nnc(C)c(N3CCCC3)n2)cc1,6.4%,-11.3%,16.5%,50.7%,4.5%,-0.3%

# High-throughput results: PubChem BioAssay, National Center for Advancing Translational Sciences (NCATS)
